Source: PubChem BioAssay (several laboratories)
SUMO Mot1 rescue: inhibitors of SUMOylation pathway: yeast Mot1-301 growth rescue; S. cerevisiae Mot1-301 growth rescue, ATP luminescence, 38.5C; percent above DMSO median, 100 means doubled; growth rescue, % at 18.8 µM; 320,000 compounds, 1% hits;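 active = every valid replicate shows activation above 250% relative to neutral control wells; inactive = the rest, any valid replicate at or below 250%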;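 also: OY570 slx delta 5 strain wells were the positive control but not used for scaling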
AHR activator: activates the human aryl hydrocarbon receptor; AHR-responsive luciferase reporter cells, luminescence; activation, % at 5 µM; 320,000 compounds, 2.5% hits; AID 2796; in the data active = activation above about 47%;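 also: 0% = vehicle wells and 100% = reference agonist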
Target sequence (P35869 whole entry, looked up): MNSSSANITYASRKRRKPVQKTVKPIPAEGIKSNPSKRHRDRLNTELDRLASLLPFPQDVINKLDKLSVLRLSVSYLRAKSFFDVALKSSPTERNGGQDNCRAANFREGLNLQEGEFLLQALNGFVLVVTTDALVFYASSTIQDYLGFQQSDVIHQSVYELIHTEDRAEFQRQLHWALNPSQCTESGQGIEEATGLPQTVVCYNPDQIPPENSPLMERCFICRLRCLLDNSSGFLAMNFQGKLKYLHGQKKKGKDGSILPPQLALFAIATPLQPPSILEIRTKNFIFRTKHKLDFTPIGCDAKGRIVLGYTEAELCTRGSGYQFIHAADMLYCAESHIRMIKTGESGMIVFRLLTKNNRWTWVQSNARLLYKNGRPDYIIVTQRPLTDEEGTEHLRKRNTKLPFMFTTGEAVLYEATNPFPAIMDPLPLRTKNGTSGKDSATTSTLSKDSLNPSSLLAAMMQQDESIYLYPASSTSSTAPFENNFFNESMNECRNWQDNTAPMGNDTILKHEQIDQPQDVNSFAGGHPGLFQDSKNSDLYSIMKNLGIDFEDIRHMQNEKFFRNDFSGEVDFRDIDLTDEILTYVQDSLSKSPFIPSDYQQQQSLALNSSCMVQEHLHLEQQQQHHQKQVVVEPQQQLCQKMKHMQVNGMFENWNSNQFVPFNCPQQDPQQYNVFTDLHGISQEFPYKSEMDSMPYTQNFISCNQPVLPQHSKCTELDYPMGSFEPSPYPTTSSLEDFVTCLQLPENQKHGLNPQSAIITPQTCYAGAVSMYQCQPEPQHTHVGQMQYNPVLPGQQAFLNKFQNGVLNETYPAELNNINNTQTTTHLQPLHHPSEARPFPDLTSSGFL
NR3A LBD binder: modulators (binders) of human NR3A ligand-binding domain. Tm shift relative to glycine control, % at 25 µM. AID 1259313. 340,000 compounds, 2.5% hits. NR3A LBD differential scanning fluorimetry, Tm shift; 0% = protein alone, 100% = glycine-bound protein;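 active = melting temperature shift of at least 10% of the positive control shift, at one fixed dose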
NTR1 agonist: activates human neurotensin receptor 1 | AID 493036 | P30989 | activation, % at 20 µM | NTR1-U2OS beta-arrestin-GFP spot imaging, agonist mode | 330,000 compounds, 0.17% hits;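 active = activation at or above 40% of the spot to cytoplasm intensity ratio, with at least 20 cells analyzed; inconclusive = wells under 20 cells, flagged as cytotoxic or low count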;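 also: 0% = DMSO without peptide and 100% = 100 nM NTR1 peptide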
H9c2 protect: protects H9c2 cardiomyocytes from peroxide injury. 360,000 compounds, 0.63% hits. H2O2 injury protection, ATPLite, 2 h. protection from H2O2 cell death, % at 20 µM;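 active = compounds giving at least 50% protection of heart cells from peroxide-induced death in the single-dose screen, raw or plate-pattern-corrected value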;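 also: 0% = DMSO wells with peroxide and 100% = DMSO wells without peroxide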
AI-2 QS mod: Vibrio harveyi AI-2 quorum sensing modulation. 300,000 compounds, 0.4% hits. Vibrio harveyi JMH597 AI-2 luminescence/OD600 ratio, 9 h; active compounds read low; strain lacks LuxN and CqsS sensors; 0 = neutral-control median. activity change, % at 7.5 µM; in the data active = activity change below about -75%, passing the limit was not always enough; inconclusive = no clear call, values can overlap the other calls;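 also: luminescence divided by OD600 gain over 9 h not by final OD600 alone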
JMH597 growth rt: retest: inhibitors of Vibrio harveyi JMH597 growth; shares compounds with AI-2 QS mod; OD600 absorbance, 9 h; lacks LuxN and CqsS sensors; growth inhibition, % at 7.5 µM; 750 compounds, 1% hits; AID 2726;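 active = every replicate shows growth inhibition above 50%; inconclusive = at least half, but not all, replicates pass that cutoff; inactive = fewer than half of replicates pass it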
BB721 lum counter: retest counter-screen: BB721 constitutive quorum sensing luminescence decrease; 750 compounds, 95% hits; shares compounds with AI-2 QS mod; Vibrio harveyi BB721 luminescence, 9 h; inhibition, % at 7.5 µM;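 active = inhibition above about 80% in every replicate, not just on average, limit read from the data; inconclusive = at least half of replicates past the limit, but not all; inactive = fewer than half of replicates past the limit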
BB721 growth: retest: inhibitors of Vibrio harveyi BB721 growth. shares compounds with AI-2 QS mod. OD600 absorbance, 9 h. growth inhibition, % at 7.5 µM. 750 compounds, 3% hits. AID 2728;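 active = every replicate shows growth inhibition above 50%; inconclusive = at least half but not all replicates above 50% inhibition; inactive = under half of replicates above 50% inhibition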
JMH597 AI-2 mod: Vibrio harveyi AI-2 signaling luminescence modulation – JMH597 strain, confirmation; shares compounds with AI-2 QS mod; Vibrio harveyi JMH597 AI-2 quorum sensing luminescence, 9 h; luxN and CqsS knockout, AI-2 only; inhibition, % at 7.5 µM; 750 compounds, 97% hits;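 active = every replicate shows more than 75% inhibition of signal versus neutral control wells; inconclusive = half to three quarters of replicates exceed 75% inhibition; inactive = fewer than half of replicates exceed 75% inhibition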
Starred values were filed as active, the others as inactive; ? = inconclusive; . = no result shown. Shown are actives, neighbours in structure and some others; about 6.2% of the full set was active somewhere.

SMILES	SUMO Mot1 rescue	AHR activator	NR3A LBD binder	NTR1 agonist	H9c2 protect	AI-2 QS mod	JMH597 growth rt	BB721 lum counter	BB721 growth	JMH597 AI-2 mod
O=C(/C=C/Sc1ccccc1)c1ccccc1	41	0	-38	11	-26	-92*	10	98*	47	98*
Cc1[nH]c2ccc(F)cc2c1CCN(Cc1cccnc1)C(=S)Nc1ccccc1	-5	7	-4	3	5	90	.	.	.	.
COc1ccc(OCC(=O)Nc2ccc(S(=O)(=O)Nc3cc(C)on3)cc2)cc1	-6	-2	-1	1	4	-84*	-9	91*	20	92*
COc1cccc(/C=C2\SC(=S)N(CC3CCCO3)C2=O)c1 (centres undefined)	13	5	7	2	-13	15	.	.	.	.
CC1(c2ccc3c(c2)OCO3)NC(=O)N(CC(=O)NCCC2=CCCCC2)C1=O (centres undefined)	0	1	1	0	-1	-87*	12	90*	22	95*
O=C(c1cc(COc2c(F)cccc2F)on1)N1CCc2ccccc2C1	22	-1	1	0	-11	?	4	87*	8	91*
O=C(COc1cccc(C(F)(F)F)c1)Nc1ccc(S(=O)(=O)N2CCCC2)cc1	2	0	-1	5	-5	-93*	35	98*	21	?
COc1cccc(NC(=O)C(C)(C)C)c1	-4	3	0	-5	-3	.	.	.	.	.
Oc1ccc2nnc3c(Br)cnn3c2c1	-8	2	2	0	-2	22	.	.	.	.
C[C@@H]1CN([C@H](C)CO)C(=O)CCCn2nncc2CO[C@@H]1CN(C)C(=O)Nc1cccc2ccccc12	.	.	.	.	-7	.	.	.	.	.
O=C(O)CC(NC(=O)CC(c1ccccc1)c1ccccc1)c1cccc([N+](=O)[O-])c1 (centres undefined)	5	0	0	-1	1	30	.	.	.	.
O=C1COc2ccc(C(=O)COC(=O)c3ccccc3F)cc2N1	-9	0	0	0	4	.	.	.	.	.
COc1ccc(C)cc1NC(=O)Nc1cccc(C)c1	7	34	1	0	-5	18	.	.	.	.
Cc1ccc(NC(=O)c2cccc(S(=O)(=O)Nc3c(C)n(C)n(-c4ccccc4)c3=O)c2)cc1C	.	.	1	.	.	.	.	.	.	.
Cc1nc(C)c(C(=O)N2CCCC(C(=O)c3cc(F)ccc3F)C2)s1 (centres undefined)	99	-1	2	0	0	21	.	.	.	.
CC(C#N)Sc1ccc(S(=O)(=O)N2CCCC2)cn1 (centres undefined)	4	0	-3	0	10	.	.	.	.	.
CCC(=O)Nc1c(C)nn(-c2ccc(C)c(C)c2)c1C	6	19	1	0	3	11	.	.	.	.
Cc1ccc(NC(=O)CCC(=O)c2cccs2)c(O)c1	1	7	-1	1	-10	-82*	-11	93*	3	95*
CCCCc1ccc(NC(=O)CSc2nc(=O)n(CCN3CCOCC3)c3c2CCC3)cc1	201	-1	-4	2	-10	-1	.	.	.	.
Cc1c(Br)c(C(=O)NNC(=O)c2ccc(C(C)(C)C)cc2)nn1C	11	-1	2	0	1	-88*	12	96*	23	97*
CC(C)CCNC(=O)CN1C(=O)NC(c2ccccc2)(c2ccccc2)C1=O	32	1	1	3	0	-92*	7	90*	8	95*
Cc1nn(CC(=O)Nc2ccc(C(=O)N3CCCCC3)cc2)c(=O)c2ccccc12	-2	1	1	1	1	-82*	7	93*	-11	94*
O=C(Nc1cnccn1)Nc1ccccc1Cl	9	47	-2	1	-3	7	.	.	.	.
CSc1ncccc1C(=O)OCC(=O)Nc1ccc(S(=O)(=O)N2CCCC2)cc1	-5	1	-8	1	-6	-92*	49	98*	43	99*
CCCNC(=O)N1CCN(S(=O)(=O)c2ccc3c(c2)OCCO3)CC1	-2	-2	-3	2	-4	.	.	.	.	.
SMILES	SUMO Mot1 rescue	AHR activator	NR3A LBD binder	NTR1 agonist	H9c2 protect	AI-2 QS mod	JMH597 growth rt	BB721 lum counter	BB721 growth	JMH597 AI-2 mod
CCCOc1ccc(NC(=O)CC2C(=O)Nc3ccccc3N2CC(=O)N2CCCC2)cc1 (centres undefined)	3	5	0	1	8	.	.	.	.	.
CC(Nc1ccc(Br)cn1)c1cc(Cl)ccc1O (centres undefined)	.	.	0	.	-30	-86*	34	96*	31	97*
CSc1ccc(Cl)c(C(=O)Nc2ccc(OCC(N)=O)cc2)c1	-17	-3	3	0	10	?	14	6	15	5
Cc1cccc(-c2noc(CNC(=O)c3ccco3)n2)c1	92	7	1	0	-3	-94*	8	99*	29	99*
CCCC(=O)NC(=S)Nc1ccccc1F	170	1	-1	1	-2	-85*	21	92*	24	87*
O=C(Cn1nnc2ccccc21)Nc1ccc([N+](=O)[O-])cc1	248	0	-2	1	-4	-92*	-21	99*	-35	99*
COc1ccccc1NC(=S)N1CCN(c2cccc(C)c2C)CC1	14	-1	0	1	-16	-2	.	.	.	.
CC(C)C[C@H]1CNC(=S)N1C[C@H]1CCCN1C[C@H](Cc1ccccc1)N1C[C@H](CC(C)C)N(CCc2ccccc2)C1=S	.	.	.	.	-3	.	.	.	.	.
CC1(c2ccccc2)NC(=O)N(CC(=O)Nc2ccc([N+](=O)[O-])cc2)C1=O (centres undefined)	-6	0	-2	-1	-14	-89*	15	97*	2	98*
COc1ccc(NCc2cc(=O)oc3cc(NC(C)=O)ccc23)cc1	-2	8	-2	0	4	-81*	8	88*	8	93*
Clc1ccccc1/C=C/c1nc(-c2cccnc2)no1	-22	6	0	6	-14	-66	.	.	.	.
Nc1ncnc2c1ncn2[C@H]1C[C@H](O)[C@@H](CO)O1	-11	1	0	0	8	.	.	.	.	.
O=C(CNC(=O)c1cccc(Br)c1)N/N=C/c1cc(Br)cc(Br)c1O	46	-6	17*	4	59*	-31	.	.	.	.
